Reference: PubChem BioAssay AID1698 (The Scripps Research Institute Molecular Screening Center, 2009)
This is one part of the list. Activity calls are given as the source filed them.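 The calls were made as follows: active = activation above the solvent-only control wells' mean plus 3 SD (cut at about 11% in these data); inactive = the rest.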

Target: Neuropeptide Y receptor type 2 (Homo sapiens) (UniProt P49146)
Assay: NPY-Y2 direct agonists without NPY, counter-screen for NPY-Y1 potentiator project, cell-based, fluorescence (AID 1698);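 also: 0% = DMSO with isoproterenol and 100% = 40 nM NPY maximal response; agonism lowers cAMP so well fluorescence drops in active wells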
Conditions: HEK293 Y2-CNGC, membrane potential fluorescence, agonist mode; at 3.6 µM; stronger effect = higher value

Chain of Neuropeptide Y receptor type 2 (Homo sapiens) (P49146 whole entry, looked up): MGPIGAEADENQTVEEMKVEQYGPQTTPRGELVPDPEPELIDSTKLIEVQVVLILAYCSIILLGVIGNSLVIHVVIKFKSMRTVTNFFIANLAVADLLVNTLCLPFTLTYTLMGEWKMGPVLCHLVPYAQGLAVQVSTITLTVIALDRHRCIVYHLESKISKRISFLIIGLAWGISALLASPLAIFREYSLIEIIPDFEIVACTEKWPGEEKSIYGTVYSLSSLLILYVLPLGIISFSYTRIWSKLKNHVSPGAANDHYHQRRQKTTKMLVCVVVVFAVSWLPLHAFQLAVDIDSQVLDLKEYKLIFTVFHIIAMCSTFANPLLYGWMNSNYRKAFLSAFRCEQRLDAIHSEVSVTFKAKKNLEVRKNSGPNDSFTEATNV

Compound	activation
Cc1nn(Cc2ccccc2Cl)c(Cl)c1C(=O)OC(C(=O)NC(N)=O)C(C)C (configuration not stated)	31.5% (active)
CSC1=NP(=S)(SC)N(C)c2nc3n(c21)CCC3 (configuration not stated)	5.24% (inactive)
